Bioassay records: PubChem BioAssay, National Center for Advancing Translational Sciences (NCATS)
Shown are actives, neighbours in structure and some others; about 4.6% of the full set was active somewhere.
TRHR agonist: qHTS for Small Molecule Agonists and Allosteric Enhancers of Human TRH Receptor: Primary Screen for Agonists. TRHR cells, calcium flux fluo-8, FDSS agonist mode. activation, % at 2 µM. 360,000 tested, 0.18% active. AID 493084, 2011
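In this calcium-flux screen, cells bearing human TRHR are dye-loaded with fluo-8, baselined for 10 cycles, then exposed to library compounds; positive kinetic calcium responses during the agonist phase mark hits, with TRH as control.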
D1 PAM: Potentiators of Human D1 Dopamine Receptor: qHTS; potentiation, % at 10 µM; HEK293 TREx D1 cells, calcium flux, dopamine EC20 potentiation; AID 504651, 2011; D(1A) dopamine receptor (Homo sapiens), P21728; 360,000 tested, 0.036% active; in the data active means potentiation above about 30%
Target sequence (P21728 whole entry, looked up): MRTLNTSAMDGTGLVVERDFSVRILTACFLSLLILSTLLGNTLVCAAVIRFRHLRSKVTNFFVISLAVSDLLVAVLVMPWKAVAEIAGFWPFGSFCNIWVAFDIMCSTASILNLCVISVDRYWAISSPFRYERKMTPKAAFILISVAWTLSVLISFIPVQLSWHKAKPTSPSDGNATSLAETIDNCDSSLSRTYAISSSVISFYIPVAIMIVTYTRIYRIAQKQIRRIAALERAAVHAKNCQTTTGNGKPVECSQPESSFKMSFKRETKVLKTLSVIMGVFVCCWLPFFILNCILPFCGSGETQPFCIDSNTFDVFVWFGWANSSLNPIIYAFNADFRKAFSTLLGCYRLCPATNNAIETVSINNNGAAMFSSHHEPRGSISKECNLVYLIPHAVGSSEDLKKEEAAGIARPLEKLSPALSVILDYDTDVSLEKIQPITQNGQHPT
D1 ag: Allosteric Agonists of the Human D1 Dopamine Receptor: qHTS; D(1A) dopamine receptor (Homo sapiens), P21728; HEK293 T-REx D1 cells, calcium flux, agonist mode; activation, % at 2 µM; 360,000 tested, 1% active
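Agonism was scored from calcium flux recorded over 180 s (1 read/s) after pintool compound addition, following a 10-cycle baseline. Cells were inducible force-coupled HEK293 TREx D1, plated overnight at 30 C and loaded with no-wash calcium dye.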
D1 antag: Antagonist of Human D 1 Dopamine Receptor: qHTS | D(1A) dopamine receptor (Homo sapiens), P21728 | 360,000 tested, 3.2% active | HEK293 TREx D1 cells, calcium flux, dopamine EC80; active compounds read low | AID 504652, 2011 | activity change, negative = inhibition, % at 10 µM; in the data active means activity change below about -30%
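Compound effects on dopamine-evoked calcium signalling were measured in tetracycline-induced HEK293 Trex D1 cells. Dopamine at EC80 followed a 180 s compound pre-read, and fluorescence was tracked kinetically for 180 s more.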
TRHR enhancer: qHTS for Small Molecule Agonists and Allosteric Enhancers of Human TRH Receptor: Primary Screen for Enhancers; Thyrotropin-releasing hormone receptor (Homo sapiens), P34981; TRHR cells, fluo-8 calcium fluorescence, EC20 TRH enhancement; 360,000 tested, 0.66% active; enhancement, % at 2 µM; in the data active means enhancement above about 30%
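Enhancer read-out: after compound pinning and an initial kinetic agonist-mode read, an EC20 of TRH (10 nM final) was injected and fluo-8 calcium signal (Ex 480/Em 530) followed at 1 s/cycle for 100 cycles in TRHR-expressing cells.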
A number is an active result; n = inactive; x = not tested or not shown. Unless noted, no stated cut-off is given here; in the data, active means activation above about 30%; inactive means the rest.

SMILES	TRHR agonist	D1 PAM	D1 ag	D1 antag	TRHR enhancer
COc1ccc(/C=C2\N=C(C)N(c3ccc4ccccc4c3)C2=O)cc1OC	n	n	n	-43.4	n
CCCCNC(=O)C1CC(=O)N(C2CCCCC2)C1 (stereo not given)	n	n	31	n	n
CCC(=O)Nc1ccc2nc(SCCOc3cccc(C)c3)sc2c1	n	n	n	n	n
CCN1CCN(C(=O)c2cc(S(=O)(=O)Nc3ccc(S(C)(=O)=O)cc3)ccc2Cl)CC1	n	n	n	-47	n
CN1CCN(c2ccc(NC(=O)COc3ccccc3Cl)cc2)CC1	n	n	n	-70	n
CC(C)CC(=O)N1CCN(C(=O)c2ccc(-c3ccccc3)cc2)CC1	n	n	n	n	31
COc1ccc(Cn2cc3c(-c4ccc(F)cc4)nnc-3c3cc(OC)c(OC)cc32)cc1	n	n	n	n	n
COc1ccc(S(=O)(=O)Nc2cc(-c3cn4ccc(C)cc4n3)ccc2C)cc1OC	n	n	n	n	n
CCCN1C2CCCC1CC(NC(=O)c1ccccc1OCC)C2 (stereo not given)	n	n	n	-81	n
O=C(CSc1nc2ccccc2[nH]1)Nc1ccc(F)cc1	n	x	n	n	n
Cc1ccc(C2=[N+]([O-])C3(CCCCC/C3=N\O)N(O)C2(C)C)o1 (stereo not given)	n	n	n	n	n
COCCOC(=O)c1c(C)n(S(=O)(=O)c2ccc(C)cc2)c2ccc(NS(=O)(=O)c3ccc(C)cc3)cc12	n	n	n	n	n
CCOC(=O)c1ccccc1NC(=O)CN(c1ccc(OCC)cc1)S(C)(=O)=O	n	n	n	n	35
CCCNC(=S)NC1CC2CCC(C1)N2Cc1ccccc1 (stereo not given)	n	n	n	n	n
CCC(=O)Nc1c(-c2ccc(C)cc2)nc2ccc(C)cn12	n	n	n	n	n
CN(C(=O)COC(=O)c1cccc(Cl)c1)C1CCS(=O)(=O)C1 (stereo not given)	n	n	n	n	n
COc1ccc(S(=O)(=O)Nc2cccc(-c3ccc(N4CCOCC4)nn3)c2)cc1F	n	n	n	-37	n
CCOc1ccc(C(C)C)cc1S(=O)(=O)N1CCOCC1	n	n	n	n	n
O=C(CCc1ccccc1)NCCSc1ccccc1	n	n	n	n	n
CCc1ccc(-n2c(SCc3ccccc3C)nc3[nH]ncc3c2=O)cc1	n	n	n	n	n
COc1ccc(NC(=O)C2CCN(S(=O)(=O)c3ccc(N4CCCC4=O)cc3)CC2)cc1OC	n	n	n	n	n
Cc1ccc(OCCn2c(C)nc3ccccc32)cc1	n	n	n	-44.7	n
O=C(NCc1ccccc1Br)c1cccc2c1C(=O)c1ccc(N3CCOCC3)cc1S2(=O)=O	n	n	37	n	n
CCn1cc(C(=O)Nc2ccccc2C(=O)OC)c(=O)c2ccc(C)nc21	n	n	n	n	n
O=C(c1cc(-c2ccccc2)on1)N1CCc2ccccc2C1	n	n	n	n	36
SMILES	TRHR agonist	D1 PAM	D1 ag	D1 antag	TRHR enhancer
CCCCOC(=O)CCNc1n[nH]c(=O)[nH]c1=O	n	n	n	n	n
CCOc1ccc(-n2c(C)c(C(=O)OC)c3cc(O)ccc32)cc1	n	n	n	n	n
Cc1ccc(CNc2nc(-c3ccco3)nn2C(=O)c2ccccc2[N+](=O)[O-])cc1	n	n	n	-62	37
COc1ccccc1OS(=O)(=O)c1ccc(NC(C)=O)cc1	n	n	n	n	n
CCOc1ccc2nc(SCC(=O)Nc3nonc3C)[nH]c2c1	n	n	n	-35	n
COc1ccc(OCc2n[nH]c(=S)n2Cc2ccco2)cc1	n	n	n	n	n
O=C(NCc1ccccc1)c1ccc(S(=O)(=O)N2CCCc3ccccc32)cc1	n	n	n	n	n
Cc1ccccc1Cn1c(COc2ccc(Cl)cc2)nc2ccccc21	n	n	62.4	-64.8	n
Cn1c(NCCCCO)nc2c1c(=O)n(Cc1ccc(Cl)cc1)c(=O)n2C	n	n	n	-33	n
CCOC(=O)N1CCC(Nc2c(N3CCN(c4cc(Cl)ccc4C)CC3)c(=O)c2=O)CC1	n	x	n	-30	n
